Assay outcomes from PubChem BioAssay.
GLP1R inv ag: inverse agonists of human GLP-1 receptor | P43220 | HEK293 GLP-1R CRE-luciferase, luminescence, 24 h; GLP-1R form is constitutively active | Potency, µM (titrated, usually from 38.3 µM), usual class: inhibitors | 410,000 tested, 1.6% active | AID 624417; further: nearly all actives have a fitted effect of over 55% in size
Target sequence (P43220 whole entry, looked up): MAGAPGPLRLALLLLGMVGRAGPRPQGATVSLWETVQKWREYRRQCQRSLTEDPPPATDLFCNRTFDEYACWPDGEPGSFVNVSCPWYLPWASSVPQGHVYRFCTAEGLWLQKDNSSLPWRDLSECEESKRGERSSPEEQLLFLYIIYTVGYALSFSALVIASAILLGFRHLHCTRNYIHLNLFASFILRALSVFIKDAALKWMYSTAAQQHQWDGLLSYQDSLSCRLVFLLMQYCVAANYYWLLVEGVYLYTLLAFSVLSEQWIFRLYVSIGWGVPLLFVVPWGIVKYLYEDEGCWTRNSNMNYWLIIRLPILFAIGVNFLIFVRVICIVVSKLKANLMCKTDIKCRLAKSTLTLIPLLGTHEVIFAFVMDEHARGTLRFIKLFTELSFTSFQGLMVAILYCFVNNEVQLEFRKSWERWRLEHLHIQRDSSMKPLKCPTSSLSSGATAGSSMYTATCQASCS
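Cells are plated, allowed 12 hours at 37 deg C, then treated with compounds for 24 hr before luciferase detection reagent is added and luminescence is read after 12 min at room temperature. The HEK293 line carries constitutively active GLP-1R with a cAMP-responsive reporter.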
RORgamma inh: ROR gamma (mouse) transcription inhibition; Drosophila S2 Gal4-RORgamma UAS-luciferase reporter, 20 h; Potency, µM (top dose mostly 53.6 µM), most hits filed as inhibitors; 310,000 tested, 5.4% active; further: nearly all actives have a fitted effect of over 60% in size
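Read-out: Photinus luciferase luminescence; inhibitors lower reporter signal. Insect Schneider cells with Gal4-ROR gamma fusion under metallothionein promoter, UAS reporter; 700 uM final copper sulfate induction, 20 hr, ambient temperature.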
Gal4-VP16 FLuc: Gal4-VP16 reporter inhibition counter-screen; Drosophila S2 Gal4-VP16 UAS-luciferase, luminescence, 20 h; Potency, µM (doses to about 53.6 µM), actives largely listed as inhibitors; 310,000 tested, 3.5% active; AID 2546;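 further: Gal4-VP16 expression switched on by copper sulfate through the metallothionein promoter; nearly all actives have a fitted effect of over 50% in size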
GLP1R cytotox: cytotoxicity counter-screen for GLP-1 receptor inverse agonists. HEK293 cAMP-luciferase reporter cells, luminescence, 24 h. Potency, µM (doses to about 38.3 µM), usual class: inhibitors. 410,000 tested, 0.13% active;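 further: loss of luciferase light is scored as toxicity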
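To flag toxic compounds, the library was rerun on cells for 24 hr at 37 deg C and 5% CO2. Viability-linked luminescence was captured 12 min after adding luciferase detection reagent.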
GLP1R ag: GLP-1 receptor (human) agonism. HEK293 GLP-1R CRE-luciferase, luminescence, 4-6 h; cells express a hypersensitive GLP-1R form. 380,000 tested, 0.007% active. Potency, µM (doses to about 45.6 µM), hits mostly activators
Large screens that a line does not name were inactive. This is a sample that favours compounds with a hit; in the whole collection about 5.9% have one here. The call rests on the fitted dose curve; in most records, active means well fitted curve in the direction sought with a large enough effect; inconclusive means small, poorly fitted or top-dose-only effect, or another doubt; inactive means no such curve, though single readings can be large; an effect the other way counts as inactive or inconclusive.

O=C(N/N=C/c1cccnc1)c1cccc(Br)c1	none
CCN(CC)c1ccc(-c2nc(-c3ccccn3)no2)cc1[N+](=O)[O-]	GLP1R inv ag inconclusive (no result: RORgamma inh, Gal4-VP16 FLuc, GLP1R ag)
Clc1cccc(-c2nc(-c3ccccn3)no2)c1	RORgamma inh 5µM, Gal4-VP16 FLuc 8.9µM
Cc1cc(C(=O)COc2ccccc2C(N)=O)c(C)n1CC1CCCO1 (stereo unspecified)	Gal4-VP16 FLuc 10µM
Cc1ccn(-c2n[nH]c(C)c2[N+](=O)[O-])n1	RORgamma inh 13µM
Cc1occc1C(=O)N1CCN(C(c2ccccc2)c2ccccc2)CC1	GLP1R inv ag inconclusive
Cc1cccc2c1-c1sc(C(=O)Nc3nccs3)cc1CO2	RORgamma inh 4.5µM, Gal4-VP16 FLuc 5.6µM
COC(=O)c1sccc1NC(=O)c1cc(-c2cc(C)ccc2C)nc2ccccc12	none
CCOc1ccc(N(C)S(=O)(=O)c2cc(-c3cc(C)no3)ccc2CC)cc1	GLP1R inv ag 8.9µM, RORgamma inh inconclusive
Cc1c(Cl)cccc1NC(=S)NCCc1ccc(Cl)cc1	GLP1R inv ag inconclusive, RORgamma inh 5.6µM, Gal4-VP16 FLuc 3.2µM, GLP1R cytotox inconclusive
O=C(CCS(=O)(=O)c1ccc(F)cc1)Nc1nnc(-c2ccc(F)cc2)o1	none (no result: RORgamma inh, Gal4-VP16 FLuc)
CN(C)c1ncc2nc(CCc3ccccc3)c(=O)n(Cc3cccs3)c2n1	none (no result: GLP1R inv ag, GLP1R cytotox, GLP1R ag)
CCC(C)C(NC(=O)OC(C)(C)C)C(=O)NC1COC2CC(n3cc(C)c(=O)[nH]c3=O)OC12 (stereo unspecified)	none (no result: GLP1R inv ag, GLP1R cytotox, GLP1R ag)
Cc1ccc(C(=O)c2sc(Nc3ccc(F)cc3)nc2N)c(C)c1	GLP1R inv ag 5µM (no result: RORgamma inh, Gal4-VP16 FLuc, GLP1R ag)
Cc1cccc(-c2noc(-c3ccc(Cl)cc3[N+](=O)[O-])n2)c1	RORgamma inh 2.5µM, Gal4-VP16 FLuc 10µM
COc1ccc(/C(C)=N/OC/C(O)=C(\C#N)c2nc3ccccc3[nH]2)c(OC)c1	GLP1R inv ag inconclusive, RORgamma inh 20µM, Gal4-VP16 FLuc inconclusive, GLP1R cytotox inconclusive
CN1C(=O)CC(c2ccco2)Sc2ccccc21 (stereo unspecified)	none
CCc1ccc(-n2c(C)nc3cc(C(=O)NCCc4ccccc4)ccc32)cc1	GLP1R inv ag inconclusive (no result: RORgamma inh, Gal4-VP16 FLuc, GLP1R ag)
CC(=O)Nc1ccc(NC(=S)Nc2ccccc2)cc1	none
COc1ccc(-c2csc3nc(-c4ccccc4OC)oc(=O)c23)cc1	RORgamma inh 11µM
Cc1ccc(C2=NN(C(=O)CCl)C(c3ccco3)C2)o1 (stereo unspecified)	GLP1R inv ag inconclusive, RORgamma inh 11µM, Gal4-VP16 FLuc inconclusive, GLP1R cytotox inconclusive
CCc1ccccc1NC(=S)NCC1CCN(c2ccc(OC)cc2)C1 (stereo unspecified)	GLP1R inv ag inconclusive, RORgamma inh 2.51µM, Gal4-VP16 FLuc 10µM, GLP1R cytotox inconclusive
CN1CCN(c2ccccc2NC(=O)c2ccc(OCc3ccccc3)cc2)CC1	GLP1R inv ag 11µM, GLP1R cytotox inconclusive (no result: Gal4-VP16 FLuc)
N#Cc1c[nH]n2c(=O)c3c(nc12)CCCC3	none (no result: GLP1R inv ag, GLP1R cytotox, GLP1R ag)
CCOc1cccc(CN2CCC(n3nccc3NC(=O)CCCc3ccccc3)CC2)c1	GLP1R inv ag 10µM
Cc1ccc(NC(=S)NNC(=O)CSc2nnc(-c3ccc(Cl)cc3)n2C2CCCCC2)cc1	RORgamma inh 11µM, Gal4-VP16 FLuc inconclusive
Cc1ccccc1N/N=C/c1c(C)nc2ccccn12	GLP1R inv ag inconclusive, RORgamma inh 10µM
Cc1[nH]c2ccccc2c1/C=N/NC(=O)c1cccc(Br)c1	GLP1R inv ag inconclusive
NC(Cc1ccccc1)c1csc(NC(=O)Nc2ccccc2Oc2ccccc2)n1 (stereo unspecified)	GLP1R inv ag inconclusive (no result: RORgamma inh, Gal4-VP16 FLuc)
O=C(CN1C(=O)C2C3C=CC(C3)C2C1=O)OCC(=O)c1ccc([N+](=O)[O-])cc1 (stereo unspecified)	none
COc1cccc(NC(=O)c2cccc(S(=O)(=O)N3CCN(Cc4ccccc4)CC3)c2)c1	GLP1R inv ag 6.3µM (no result: RORgamma inh, Gal4-VP16 FLuc)
CCCOc1ccc(C(=O)NC(=S)N2CCN(c3ncc4c(=O)c(C(=O)O)cn(CC)c4n3)CC2)cc1	none (no result: RORgamma inh, Gal4-VP16 FLuc)
COc1cccc(NC(=O)C2CC(=O)N(c3ccc(Br)cc3)C2)c1 (stereo unspecified)	none (no result: RORgamma inh, Gal4-VP16 FLuc)
O=C(COC(=O)CC(c1ccccc1)c1ccccc1)NCc1ccc(Cl)cc1	GLP1R inv ag 11µM, Gal4-VP16 FLuc 20µM
N=C(N)SCc1nc2ccccc2c(=O)n1-c1ccccc1	Gal4-VP16 FLuc inconclusive
CC(C)CCNC(=O)c1onc(CSc2ccccc2)c1C(=O)NCCC(C)C	GLP1R inv ag 4µM (no result: RORgamma inh, Gal4-VP16 FLuc)
O=C(N/N=C\C=C\c1ccc(Br)cc1)c1ccc2c(c1)OCO2	RORgamma inh 13µM, Gal4-VP16 FLuc 4.5µM
COc1cc(O)c(C(=O)c2ccccc2)cc1O	RORgamma inh 13µM, Gal4-VP16 FLuc inconclusive (no result: GLP1R inv ag, GLP1R cytotox, GLP1R ag)
CCN(Cc1ccc(OC)c(F)c1)C(=O)CCl	GLP1R inv ag 3.2µM
O=C(CSCc1ccccc1)NNC(=S)Nc1cccc(Cl)c1Cl	GLP1R inv ag inconclusive, RORgamma inh 6.31µM, Gal4-VP16 FLuc inconclusive
Cc1nn(-c2ccccn2)c2c1C(c1ccccc1Cl)C1=C(N2)c2ccccc2C1=O (stereo unspecified)	RORgamma inh 2.8µM, Gal4-VP16 FLuc inconclusive, GLP1R cytotox inconclusive
COc1ccc(NC(=O)C2CCN(S(=O)(=O)c3ccc(N4CCCC4=O)cc3)CC2)c(OC)c1	RORgamma inh inconclusive, Gal4-VP16 FLuc inconclusive
Cc1c(/C=N/NC(=O)c2sc3ccccc3c2Cl)cnn1C	RORgamma inh 2µM, Gal4-VP16 FLuc 11µM
O=C(N/N=C/c1[nH]c2ccccc2c1Cl)c1cccc(Br)c1	RORgamma inh 3.2µM, Gal4-VP16 FLuc 7.9µM
COc1ccc2c(c1)CCc1c(C(=O)Nc3ccc(OC)c(OC)c3)noc1-2	RORgamma inh 1.4µM, Gal4-VP16 FLuc inconclusive
Cc1cc(SCC(=O)c2cccs2)n2nc(C)c(-c3ccccc3)c2n1	GLP1R inv ag inconclusive, RORgamma inh 3.2µM, Gal4-VP16 FLuc 5.6µM, GLP1R cytotox inconclusive
Cc1ccc(/C=N/Nc2nnc(Cl)c3ccccc23)cc1	RORgamma inh 3.2µM, Gal4-VP16 FLuc 13µM, GLP1R ag inconclusive
CC1=C(SCc2ccccc2)C(=O)c2ccccc2C1=O	GLP1R inv ag inconclusive (no result: RORgamma inh, Gal4-VP16 FLuc)
Cc1cc(NCCCn2ccnc2)n2ncc(-c3ccccc3)c2n1	GLP1R inv ag inconclusive, RORgamma inh 4.5µM, Gal4-VP16 FLuc 7.9µM
CCC(=O)NC(c1cccs1)c1cc(Cl)c2ccccc2c1O (stereo unspecified)	none (no result: GLP1R inv ag, RORgamma inh, Gal4-VP16 FLuc, GLP1R cytotox)
